Where a chain is given by its changes, count along the chain named. In all, about 24,000 sequences were measured (“enrichment r”: median about 0.99, highest 2% from about 3.7 on). The sample as a whole holds a higher share of the highest values than the screen did.

18 molecules from publication PMC12136788 can be followed below.

T1: UNK ZnF1-3 (human, UniProt Q9C0B0 31-174)
T1 sequence: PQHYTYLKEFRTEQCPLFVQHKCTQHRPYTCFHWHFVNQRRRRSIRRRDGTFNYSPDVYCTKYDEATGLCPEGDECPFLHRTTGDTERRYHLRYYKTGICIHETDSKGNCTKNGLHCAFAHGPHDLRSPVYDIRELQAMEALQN

B1: chr1:89346535:89346536:+_ENSMUSG00000048000_ENSMUST00000174671|mus_hu|motif|central (ssRNA)
RNA: GGGAGUUCUACAGUCCGACGAUCAGCUGCCUCUUAAACGAGACAAAUUUUCAGCAGAAGGGCCCAAAACAAAAUGGUCCGGGUCCUCUGAAGUAAAAAUAUUUAUGGGAAAAAUCAGUUUUUGUAAGAAAGAAAAAUUAAGAACAACAGAGGAUUGAGCAUCA
B2: chr1:89346535:89346536:+_ENSMUSG00000048000_ENSMUST00000174671|mus_hu|FALSE|FALSE (ssRNA)
RNA: B1 RNA with G80U, G81A
B3: chr1:89346535:89346536:+_ENSMUSG00000048000_ENSMUST00000174671|mus_mus|motif|central (ssRNA)
RNA: GGGAGUUCUACAGUCCGACGAUCAAGAUGCCUCUUAAACGAGACAAAUUUUCACAUAAGGGCCCAAAACAAACUGGUCCGGGUCCUUGAAGUAAAAAUAUUUAUGGGAGGAGGGGAGAUCAGUUUUUAUAUGAAAGGAAAAUUCAACAGAGGAUUGAGCAUCA
B4: chr2:42509997:42509998:+_ENSG00000143924_ENST00000318522|hu_mus|hu_hu_hu_mus_True|78_78 (ssRNA)
RNA: GGGAGUUCUACAGUCCGACGAUCUCGCUGAGUCCUCUCCUCAUAAUUAAACAGGACUACUACUGAUGCGAUAAAAUAAACUAUCUCCCCUGUGGGAAGCAGGUAUACAUUCGCUCUACAGUCCUUUCCUCGAUAACCGUAUACCAACAGAGGAUUGAGCAUCA
B5: chr10:13251168:13251169:-_ENSMUSG00000019809_ENSMUST00000019945|mus_hu|FALSE|FALSE (ssRNA)
RNA: GGGAGUUCUACAGUCCGACGAUCAGCCAUAUUGUCUAGAAGUCUACUAAAACCUCGGUUUAAACAGGUAUUCAAAACUGUACUAAAAUCUGGGCUUUCCAACAUGUCUCUAGUUUCAUUGAGAAGUUUAAUAGUGGUAAUGUCCAACAGAGGAUUGAGCAUCA
B6: chr16:732453:732454:+_ENSG00000103266_ENST00000219548|hu_mus|FALSE|FALSE (ssRNA)
RNA: GGGAGUUCUACAGUCCGACGAUCUGCCAGGCAGGACAUGGGGCCUCAAUAGUCCUCUACCCAGCCGUUCUCAGAGAUGAAAGCGUCAAUGACUUCCUUCAUGGCCAAGUUGGGGAUGAGCUGUUCCUGGGUCAGAGGGCUCCGCAACAGAGGAUUGAGCAUCA
B7: chr9:95013113:95013114:-_ENSG00000196305_ENST00000443024|hu_hu|hu_hu_hu_mus_False|1_88 (ssRNA)
RNA: GGGAGUUCUACAGUCCGACGAUCCUCAGUCAGAAAGGGCGUGUAAGGAGCCAUAAGUCUGCACAGAGAAAGCAGGACACUGAACAGUGUCUCCAGAGCCAUGACACAGUCUUCCACCCCACUCUCACCCUUUAACCUUCUGCGCAACAGAGGAUUGAGCAUCA
B8: chr16:30313237:30313238:-_ENSMUSG00000022533_ENSMUST00000100013|mus_mus|FALSE|FALSE (ssRNA)
RNA: GGGAGUUCUACAGUCCGACGAUCAACAACCCUGAGGGAGACCCACAUUAAAAAAUCUUAUUUAUUUAAAAAGUUAAAAAGCUACAUAUCAUUAUUUAACAAUUACUUUACCAGACAUUUCUGUCCUUUAAGUAUGUGCAUAAACAACAGAGGAUUGAGCAUCA
B9: chr16:30313237:30313238:-_ENSMUSG00000022533_ENSMUST00000100013|mus_hu|FALSE|FALSE (ssRNA)
RNA: GGGAGUUCUACAGUCCGACGAUCCAACCCUGAGGGAGACACACAUUAAAAAUCUUGUUAUUUAUUUAAAAAGUUAAAAAGUUACAUAUCAUUAUUUAACAAUUACUUUCCCAGACAUUUCUGUCCUUUAAGUAUGUGCAUAAACAACAGAGGAUUGAGCAUCA
B10: chr7:135612270:135612271:-_ENSG00000105887_ENST00000393085|hu_mus|hu_hu_hu_mus_False|38_48 (ssRNA)
RNA: GGGAGUUCUACAGUCCGACGAUCGUUUUUUUCUGAGAUGUUAAAUAGUACUUCAGUGGAAAACAAAACUUAACCUUUUAUUAAUGCAUGUAGUACCAGAAAGCAAAAUUUUAGCUUCAUUUAUUCAAAAAUAUUAACAUUAAGCAACAGAGGAUUGAGCAUCA
B11: chr7:135612270:135612271:-_ENSG00000105887_ENST00000393085|hu_mus|hu_hu_hu_mus_False|28_58 (ssRNA)
RNA: GGGAGUUCUACAGUCCGACGAUCGUUUUUUUCUGAGAUGUUAAAUAGUACUUCAGUGGAAAACAAAACUUAACCUUUCGCUAAUGCGUGUUGUACCAAAAGCAGACCAUGGUUUUACAUUUAUUCAAAAAUAUUAACAUUAAGCAACAGAGGAUUGAGCAUCA
B12: chr7:135612270:135612271:-_ENSG00000105887_ENST00000393085|hu_mus|hu_hu_hu_mus_False|1_58 (ssRNA)
RNA: GGGAGUUCUACAGUCCGACGAUCGUUUUUUUCUGAGAUGUUAAAUAGUACUUCAGUGGAAAACAAAACUUAACCUUUCGCUAAUGCGUGUUGUACCAAAAGCAGACAUUUUAGCUUCAUUUAUUCAAAAAUAUUAAGAACAUUCAACAGAGGAUUGAGCAUCA
B13: chr7:135612270:135612271:-_ENSG00000105887_ENST00000393085|hu_mus|hu_hu_hu_mus_False|38_88 (ssRNA)
RNA: B10 RNA with G47U, A49C, C50A, U51G, C53G, A54G, G55A, U56G, A87G, A91U
B14: chr1:58468927:58468928:-_ENSMUSG00000026034_ENSMUST00000148330|mus_mus|mus_mus_mus_hu_False|28_48 (ssRNA)
RNA: GGGAGUUCUACAGUCCGACGAUCAAUUACUGAAAAAGAUGUUCAUUACCUUAGCUAUGUACUUAAUGAACCAAAUUACCCAAACAACAUAAAAUGUGCAAUAUAAAAAGCUAUACAAUUUACAAAGCUGUACAAAAUAACUUACAACAGAGGAUUGAGCAUCA
B15: chr7:135612270:135612271:-_ENSG00000105887_ENST00000393085|hu_mus|hu_hu_hu_mus_False|28_108 (ssRNA)
RNA: GGGAGUUCUACAGUCCGACGAUCGUUUCUGAGAUGUAUGUUAAAUAGUACUUCAGUGGAAAACAAAACUUAACCUUUUAUUAAUGCGUGUUGUACCAAAAGCAGACCAUGGUUUUACAUUUAUUCAAAAAUAUUAACAUUAAGCAACAGAGGAUUGAGCAUCA
B16: chr11:94154035:94154036:-_ENSMUSG00000020863_ENSMUST00000107820|mus_mus|FALSE|FALSE (ssRNA)
RNA: GGGAGUUCUACAGUCCGACGAUCAAUAGUUAAGUUUUAAAGCAUAUGUUUCUGCCAAUGUACCAACACAAGAUGGACUUAAUACCAAAAAGAAAAAAAAAACAGUUCAACCUUUUUAUUAAAAAAAAAAAGAAAAAGAAAAAGCAACAGAGGAUUGAGCAUCA
B17: chr7:135612270:135612271:-_ENSG00000105887_ENST00000393085|hu_mus|hu_hu_hu_mus_False|28_38 (ssRNA)
RNA: B11 RNA with C78U, G79A, C80U, A98G, G101A, C102G, A103C, G104A, C106A
B18: chr9:56975896:56975897:+_ENSMUSG00000042557_ENSMUST00000167715|mus_hu|FALSE|FALSE (ssRNA)
RNA: GGGAGUUCUACAGUCCGACGAUCACAUCAAAGCAUAUUUCUUUUAAUAAAAAAUUGACAGUAUGUACAUUAUGUACAAAAAAACAAGUUAAAAUUGUGUGUGUGUGUGCGUGUGUGUGUCAGAGAGUAAAGCUGGUGGAUGGCCAACAGAGGAUUGAGCAUCA

In this assay the target is T1, UNK ZnF1-3. Kind of assay: nsRBNS (natural sequence RNA bind-n-seq); RBNS binding buffer (assumed for nsRBNS): 25 mM Tris pH 7.5, 150 mM KCl, 3 mM MgCl2, 0.01% Triton X-100, 500 ug/ml BSA, 20 U/ml SUPERase-In, 4 C; UNK is unkempt and MSI1 is Musashi-1; names of the RNAs are library labels; protein concentration not given here; high values mean tight binding.
B1 had a binding signal of 10.8 enrichment R.
The same measure for B2: 14.4 enrichment R; for B3: 0.843 enrichment R; for B4: 0.957 enrichment R.
The same measure for B5: 1.27 enrichment R; for B6: 1.44 enrichment R.
The molecule B7 showed a binding signal of 1.12 enrichment R.
B8 came in with a binding signal of 4.91 enrichment R.
For B9, the binding signal turned out to be 3.61 enrichment R.
As to B10, the binding signal was 1.66 enrichment R.
The same measure for B11: 1.03 enrichment R.
The same measure for B12: 0.611 enrichment R; for B13: 4.08 enrichment R; for B14: 0.529 enrichment R.
B15 had a binding signal of 0.924 enrichment R.
The same measure for B16: 6.23 enrichment R; for B17: 0.956 enrichment R.
Molecule B18 returned a binding signal of 5.76 enrichment R.
